# Tests used:
# Test in all cases: DAPPL (digital affinity profiling via proximity ligation, sequencing); 10 mM Tris-HCl pH 7.5, 50 mM NaCl, 1 mM DTT, 4% glycerol, room temperature, 30 min; GST-TFs on glutathione beads, 16-mer random dsDNA library, 0.1% formaldehyde crosslink after washing; high values mean tight binding
# FLI1 = target: T1, FLI1 (Homo sapiens, UniProt Q01543 1-452); settings: protein: recombinant; tags: N-terminal GST; dsDNA, one strand shown
# T1 sequence: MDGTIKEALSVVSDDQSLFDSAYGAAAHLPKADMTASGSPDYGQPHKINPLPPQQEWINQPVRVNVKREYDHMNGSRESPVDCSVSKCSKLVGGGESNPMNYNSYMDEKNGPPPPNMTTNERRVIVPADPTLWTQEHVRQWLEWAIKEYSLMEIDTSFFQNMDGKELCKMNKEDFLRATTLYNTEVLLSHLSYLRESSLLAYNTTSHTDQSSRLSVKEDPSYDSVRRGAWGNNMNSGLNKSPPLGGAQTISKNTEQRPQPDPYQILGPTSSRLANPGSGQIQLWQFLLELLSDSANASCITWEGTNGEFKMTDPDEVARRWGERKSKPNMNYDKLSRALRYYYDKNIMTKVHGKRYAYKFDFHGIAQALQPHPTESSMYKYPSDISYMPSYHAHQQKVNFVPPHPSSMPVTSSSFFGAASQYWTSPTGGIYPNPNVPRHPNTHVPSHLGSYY
# Method in brief: (§1)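 Each value of binding signal is a hexamer's read frequency for a factor divided by the same hexamer's frequency in the tag-only sample. Barcoded, bead-captured GST fusions of human transcription factors made in yeast were pooled with that sample and incubated with 200 nmole of a random double-stranded 16-mer DNA library in Tris/NaCl/DTT/glycerol buffer at room temperature for 30 min. Washing, 0.1% formaldehyde crosslinking, proximity ligation, PCR and Illumina NextSeq500 sequencing followed.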
# ELK1 = target: T2, ELK1 (Homo sapiens, UniProt P19419 1-428); settings: protein: recombinant; tags: N-terminal GST; dsDNA, one strand shown
# T2 sequence: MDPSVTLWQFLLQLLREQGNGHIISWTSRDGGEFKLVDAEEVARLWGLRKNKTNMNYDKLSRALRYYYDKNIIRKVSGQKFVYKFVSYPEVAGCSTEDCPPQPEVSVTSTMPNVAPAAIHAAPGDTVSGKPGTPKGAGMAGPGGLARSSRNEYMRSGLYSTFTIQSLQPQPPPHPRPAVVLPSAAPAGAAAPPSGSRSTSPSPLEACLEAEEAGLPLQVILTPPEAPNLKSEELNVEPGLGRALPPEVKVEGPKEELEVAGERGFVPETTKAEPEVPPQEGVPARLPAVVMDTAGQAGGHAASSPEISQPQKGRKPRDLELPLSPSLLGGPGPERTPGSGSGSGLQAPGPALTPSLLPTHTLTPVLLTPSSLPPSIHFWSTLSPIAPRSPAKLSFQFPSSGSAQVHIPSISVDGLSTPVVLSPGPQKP
# Method in brief: as §1
# GABPA = target: T3, GABPA (Homo sapiens, UniProt Q06546 1-454); settings: protein: recombinant; tags: N-terminal GST; dsDNA, one strand shown
# T3 sequence: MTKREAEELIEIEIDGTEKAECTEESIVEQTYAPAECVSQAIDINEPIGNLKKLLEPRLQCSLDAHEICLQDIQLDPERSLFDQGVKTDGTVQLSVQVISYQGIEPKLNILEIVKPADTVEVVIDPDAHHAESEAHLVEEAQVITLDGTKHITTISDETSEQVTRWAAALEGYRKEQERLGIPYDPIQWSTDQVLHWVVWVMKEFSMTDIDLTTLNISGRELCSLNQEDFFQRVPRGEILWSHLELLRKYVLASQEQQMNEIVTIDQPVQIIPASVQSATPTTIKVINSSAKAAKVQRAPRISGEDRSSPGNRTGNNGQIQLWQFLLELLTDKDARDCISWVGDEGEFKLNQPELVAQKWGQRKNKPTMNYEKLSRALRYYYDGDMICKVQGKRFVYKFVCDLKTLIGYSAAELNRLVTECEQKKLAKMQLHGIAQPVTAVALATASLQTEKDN
# Method in brief: as §1
# ERG = target: T4, ERG (Homo sapiens, UniProt P11308 1-479); settings: protein: recombinant; tags: N-terminal GST; dsDNA, one strand shown
# T4 sequence: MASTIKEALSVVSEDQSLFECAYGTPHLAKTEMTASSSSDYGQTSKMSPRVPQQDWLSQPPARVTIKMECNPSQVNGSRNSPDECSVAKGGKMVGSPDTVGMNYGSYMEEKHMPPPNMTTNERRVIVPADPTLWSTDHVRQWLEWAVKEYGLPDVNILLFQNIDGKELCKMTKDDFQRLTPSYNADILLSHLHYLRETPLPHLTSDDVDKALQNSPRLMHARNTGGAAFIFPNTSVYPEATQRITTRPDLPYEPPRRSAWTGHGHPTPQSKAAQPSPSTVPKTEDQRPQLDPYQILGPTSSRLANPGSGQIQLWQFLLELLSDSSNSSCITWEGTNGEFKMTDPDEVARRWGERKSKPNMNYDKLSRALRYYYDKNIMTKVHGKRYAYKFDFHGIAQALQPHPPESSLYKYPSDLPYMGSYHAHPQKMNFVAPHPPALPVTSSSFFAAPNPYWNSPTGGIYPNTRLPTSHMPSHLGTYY
# Method in brief: as §1
# ELF1 = ELF1 (Homo sapiens, UniProt P32519 1-619); settings: protein: recombinant; tags: N-terminal GST; dsDNA, one strand shown
# Sequence of ELF1 (P32519 whole entry): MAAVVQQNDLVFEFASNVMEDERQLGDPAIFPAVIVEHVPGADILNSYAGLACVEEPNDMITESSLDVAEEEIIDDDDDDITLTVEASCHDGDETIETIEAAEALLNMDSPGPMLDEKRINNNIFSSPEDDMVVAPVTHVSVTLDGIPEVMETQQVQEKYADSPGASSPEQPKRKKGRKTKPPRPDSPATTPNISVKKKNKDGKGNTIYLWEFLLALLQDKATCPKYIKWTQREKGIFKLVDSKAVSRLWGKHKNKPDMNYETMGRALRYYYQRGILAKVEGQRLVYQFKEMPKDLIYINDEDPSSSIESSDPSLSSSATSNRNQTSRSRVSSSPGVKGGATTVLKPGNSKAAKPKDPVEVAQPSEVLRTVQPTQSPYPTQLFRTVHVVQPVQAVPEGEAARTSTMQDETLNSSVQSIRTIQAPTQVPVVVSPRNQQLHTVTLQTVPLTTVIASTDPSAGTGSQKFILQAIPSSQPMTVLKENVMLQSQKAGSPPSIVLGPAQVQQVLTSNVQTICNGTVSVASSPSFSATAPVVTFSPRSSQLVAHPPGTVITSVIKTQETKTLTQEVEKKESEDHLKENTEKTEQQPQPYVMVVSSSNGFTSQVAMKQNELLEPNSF
# Method in brief: as §1
# EHF = target: T5, EHF (Homo sapiens, UniProt Q9NZC4 1-300); settings: protein: recombinant; tags: N-terminal GST; dsDNA, one strand shown
# T5 sequence: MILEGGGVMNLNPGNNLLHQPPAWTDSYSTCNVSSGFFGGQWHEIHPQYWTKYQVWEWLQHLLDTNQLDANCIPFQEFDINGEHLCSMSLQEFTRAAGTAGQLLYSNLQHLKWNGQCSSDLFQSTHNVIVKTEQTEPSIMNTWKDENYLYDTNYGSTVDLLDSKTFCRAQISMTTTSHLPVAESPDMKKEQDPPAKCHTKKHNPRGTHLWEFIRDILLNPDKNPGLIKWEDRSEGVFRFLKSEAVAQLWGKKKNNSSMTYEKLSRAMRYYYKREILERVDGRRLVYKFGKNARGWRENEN
# Method in brief: as §1
# SPI1 = SPI1 (Homo sapiens, UniProt P17947 1-270); settings: protein: recombinant; tags: N-terminal GST; dsDNA, one strand shown
# Method in brief: as §1
# SPIB = SPIB (Homo sapiens, UniProt Q01892 1-262); settings: protein: recombinant; tags: N-terminal GST; dsDNA, one strand shown
# Sequence of SPIB (Q01892 whole entry): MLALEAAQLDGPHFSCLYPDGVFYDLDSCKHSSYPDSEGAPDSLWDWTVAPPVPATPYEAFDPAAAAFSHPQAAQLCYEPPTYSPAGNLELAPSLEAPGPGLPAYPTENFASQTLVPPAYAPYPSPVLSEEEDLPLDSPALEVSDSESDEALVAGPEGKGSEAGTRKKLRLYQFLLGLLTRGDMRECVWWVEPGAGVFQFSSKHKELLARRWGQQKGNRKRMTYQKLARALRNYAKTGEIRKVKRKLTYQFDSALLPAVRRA
# Method in brief: as §1
# ELK3 = target: T6, ELK3 (Homo sapiens, UniProt P41970 1-407); settings: protein: recombinant; tags: N-terminal GST; dsDNA, one strand shown
# T6 sequence: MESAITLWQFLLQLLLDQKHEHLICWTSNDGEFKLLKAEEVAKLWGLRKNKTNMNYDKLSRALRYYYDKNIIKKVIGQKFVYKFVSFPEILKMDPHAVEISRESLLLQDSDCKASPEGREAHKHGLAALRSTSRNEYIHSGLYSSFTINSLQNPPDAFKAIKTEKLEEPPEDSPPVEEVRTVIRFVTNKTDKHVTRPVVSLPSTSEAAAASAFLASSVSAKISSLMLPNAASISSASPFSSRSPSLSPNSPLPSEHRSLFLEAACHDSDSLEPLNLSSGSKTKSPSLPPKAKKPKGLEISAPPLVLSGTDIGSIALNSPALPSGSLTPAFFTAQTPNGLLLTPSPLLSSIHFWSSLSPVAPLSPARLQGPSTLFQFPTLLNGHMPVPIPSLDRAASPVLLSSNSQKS
# Method in brief: as §1
# FEV = target: T7, FEV (Homo sapiens, UniProt Q99581 1-238); settings: protein: recombinant; tags: N-terminal GST; dsDNA, one strand shown
# T7 sequence: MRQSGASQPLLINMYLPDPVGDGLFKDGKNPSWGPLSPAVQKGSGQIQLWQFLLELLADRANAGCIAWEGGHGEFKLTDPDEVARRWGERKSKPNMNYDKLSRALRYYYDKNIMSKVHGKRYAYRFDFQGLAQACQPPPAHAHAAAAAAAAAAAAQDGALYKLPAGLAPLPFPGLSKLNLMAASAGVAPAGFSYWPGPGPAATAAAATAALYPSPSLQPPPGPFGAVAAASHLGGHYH
# Method in brief: as §1
# ETV5 = ETV5 (Homo sapiens, UniProt P41161 1-510); settings: protein: recombinant; tags: N-terminal GST; dsDNA, one strand shown
# Sequence of ETV5 (P41161 whole entry): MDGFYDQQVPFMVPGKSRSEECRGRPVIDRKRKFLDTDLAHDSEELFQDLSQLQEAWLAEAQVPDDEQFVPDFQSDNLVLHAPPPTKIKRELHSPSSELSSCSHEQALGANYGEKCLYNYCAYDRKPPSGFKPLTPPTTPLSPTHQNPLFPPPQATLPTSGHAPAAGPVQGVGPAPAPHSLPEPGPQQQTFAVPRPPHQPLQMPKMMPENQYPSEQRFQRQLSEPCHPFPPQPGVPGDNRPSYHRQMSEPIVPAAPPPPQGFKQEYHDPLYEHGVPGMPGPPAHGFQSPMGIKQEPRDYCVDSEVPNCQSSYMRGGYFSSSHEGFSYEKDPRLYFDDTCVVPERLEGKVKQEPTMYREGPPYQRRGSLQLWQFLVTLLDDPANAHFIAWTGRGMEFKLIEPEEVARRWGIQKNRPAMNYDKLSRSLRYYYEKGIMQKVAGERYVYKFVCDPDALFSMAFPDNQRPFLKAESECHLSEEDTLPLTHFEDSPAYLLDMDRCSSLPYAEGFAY
# Method in brief: as §1
# HSF1 = HSF1 (Homo sapiens, UniProt Q00613 1-529); settings: protein: recombinant; tags: N-terminal GST; chain copies: 3; dsDNA, one strand shown
# Sequence of HSF1 (Q00613 whole entry): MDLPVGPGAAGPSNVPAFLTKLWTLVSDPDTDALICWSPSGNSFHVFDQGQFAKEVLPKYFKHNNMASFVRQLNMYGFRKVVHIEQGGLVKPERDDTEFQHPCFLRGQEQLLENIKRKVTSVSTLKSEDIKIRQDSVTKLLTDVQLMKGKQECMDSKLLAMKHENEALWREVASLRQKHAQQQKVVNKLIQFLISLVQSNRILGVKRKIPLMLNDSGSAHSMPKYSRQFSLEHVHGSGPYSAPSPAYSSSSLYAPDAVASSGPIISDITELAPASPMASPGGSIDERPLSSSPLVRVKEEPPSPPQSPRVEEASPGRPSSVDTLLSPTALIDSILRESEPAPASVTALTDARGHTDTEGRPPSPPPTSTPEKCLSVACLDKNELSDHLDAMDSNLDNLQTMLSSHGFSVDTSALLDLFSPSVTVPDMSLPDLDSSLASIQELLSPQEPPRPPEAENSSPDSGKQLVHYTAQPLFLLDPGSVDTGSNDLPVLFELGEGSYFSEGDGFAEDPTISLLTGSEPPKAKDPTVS
# Method in brief: as §1
# SPIC = target: T8, SPIC (Homo sapiens, UniProt Q8N5J4 1-248); settings: protein: recombinant; tags: N-terminal GST; dsDNA, one strand shown
# T8 sequence: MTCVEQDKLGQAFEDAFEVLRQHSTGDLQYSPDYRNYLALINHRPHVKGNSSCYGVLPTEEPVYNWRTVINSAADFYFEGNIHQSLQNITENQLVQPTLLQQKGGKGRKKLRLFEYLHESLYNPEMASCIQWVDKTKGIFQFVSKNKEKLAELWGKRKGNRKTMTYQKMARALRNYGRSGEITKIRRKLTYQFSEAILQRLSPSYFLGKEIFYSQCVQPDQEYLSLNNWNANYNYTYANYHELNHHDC
# Method in brief: as §1
# ELF4 = ELF4 (Homo sapiens, UniProt Q99607 1-663); settings: protein: recombinant; tags: N-terminal GST; dsDNA, one strand shown
# Sequence of ELF4 (Q99607 whole entry): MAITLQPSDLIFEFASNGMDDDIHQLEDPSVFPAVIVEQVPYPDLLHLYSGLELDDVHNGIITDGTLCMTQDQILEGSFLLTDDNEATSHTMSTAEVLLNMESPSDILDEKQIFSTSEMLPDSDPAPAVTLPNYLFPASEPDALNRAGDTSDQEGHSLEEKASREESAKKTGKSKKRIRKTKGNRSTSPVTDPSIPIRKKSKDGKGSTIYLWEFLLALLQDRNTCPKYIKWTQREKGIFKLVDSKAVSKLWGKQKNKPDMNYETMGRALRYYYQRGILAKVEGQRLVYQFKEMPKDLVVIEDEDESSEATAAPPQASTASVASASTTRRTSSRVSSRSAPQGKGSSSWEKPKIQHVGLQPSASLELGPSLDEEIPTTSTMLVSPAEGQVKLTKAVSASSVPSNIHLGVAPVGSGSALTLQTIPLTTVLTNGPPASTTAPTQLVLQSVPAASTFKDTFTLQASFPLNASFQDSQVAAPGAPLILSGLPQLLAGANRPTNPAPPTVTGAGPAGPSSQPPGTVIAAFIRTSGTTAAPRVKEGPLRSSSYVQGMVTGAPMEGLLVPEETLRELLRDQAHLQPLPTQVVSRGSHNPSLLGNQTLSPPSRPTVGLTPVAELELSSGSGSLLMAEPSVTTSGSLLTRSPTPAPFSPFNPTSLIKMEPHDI
# Method in brief: as §1
# ELK4 = target: T9, ELK4 (Homo sapiens, UniProt P28324-2 1-405); settings: protein: recombinant; tags: N-terminal GST; dsDNA, one strand shown
# T9 sequence: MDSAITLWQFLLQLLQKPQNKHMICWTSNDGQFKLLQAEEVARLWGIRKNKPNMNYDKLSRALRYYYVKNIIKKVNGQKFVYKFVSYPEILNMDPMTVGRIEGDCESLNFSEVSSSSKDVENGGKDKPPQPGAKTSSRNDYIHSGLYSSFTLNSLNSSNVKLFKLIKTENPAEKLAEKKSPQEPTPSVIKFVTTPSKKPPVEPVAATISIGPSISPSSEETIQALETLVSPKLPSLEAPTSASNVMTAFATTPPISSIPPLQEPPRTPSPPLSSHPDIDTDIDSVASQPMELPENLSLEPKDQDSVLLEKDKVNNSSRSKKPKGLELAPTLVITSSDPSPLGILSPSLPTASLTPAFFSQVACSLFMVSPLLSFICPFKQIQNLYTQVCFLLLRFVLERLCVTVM
# Method in brief: as §1
# ETV2 = target: T10, ETV2 (Homo sapiens, UniProt O00321 1-342); settings: protein: recombinant; tags: N-terminal GST; dsDNA, one strand shown
# T10 sequence: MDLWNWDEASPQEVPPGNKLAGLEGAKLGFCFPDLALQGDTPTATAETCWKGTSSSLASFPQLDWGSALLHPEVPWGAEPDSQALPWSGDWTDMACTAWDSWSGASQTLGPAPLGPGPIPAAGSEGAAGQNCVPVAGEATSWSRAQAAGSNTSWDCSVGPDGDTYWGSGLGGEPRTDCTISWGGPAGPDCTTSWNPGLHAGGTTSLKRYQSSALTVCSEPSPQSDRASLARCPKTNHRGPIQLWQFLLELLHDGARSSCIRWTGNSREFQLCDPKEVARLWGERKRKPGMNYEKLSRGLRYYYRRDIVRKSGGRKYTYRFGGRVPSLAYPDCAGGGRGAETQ
# Method in brief: as §1
# ELF3 = target: T11, ELF3 (Homo sapiens, UniProt P78545 1-371); settings: protein: recombinant; tags: N-terminal GST; dsDNA, one strand shown
# T11 sequence: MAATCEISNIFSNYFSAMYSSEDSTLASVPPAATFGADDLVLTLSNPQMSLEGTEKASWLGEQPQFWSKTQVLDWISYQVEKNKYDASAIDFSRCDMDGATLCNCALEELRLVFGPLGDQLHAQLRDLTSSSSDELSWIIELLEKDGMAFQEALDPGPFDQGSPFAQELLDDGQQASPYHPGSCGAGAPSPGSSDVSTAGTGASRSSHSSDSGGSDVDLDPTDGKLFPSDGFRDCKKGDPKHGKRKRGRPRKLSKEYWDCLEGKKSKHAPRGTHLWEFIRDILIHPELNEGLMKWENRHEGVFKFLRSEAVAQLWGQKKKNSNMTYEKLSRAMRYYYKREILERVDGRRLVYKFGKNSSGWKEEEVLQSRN
# Method in brief: as §1
# CRX = CRX (Homo sapiens, UniProt O43186 1-299); settings: protein: recombinant; tags: N-terminal GST; dsDNA, one strand shown
# Sequence of CRX (O43186 whole entry): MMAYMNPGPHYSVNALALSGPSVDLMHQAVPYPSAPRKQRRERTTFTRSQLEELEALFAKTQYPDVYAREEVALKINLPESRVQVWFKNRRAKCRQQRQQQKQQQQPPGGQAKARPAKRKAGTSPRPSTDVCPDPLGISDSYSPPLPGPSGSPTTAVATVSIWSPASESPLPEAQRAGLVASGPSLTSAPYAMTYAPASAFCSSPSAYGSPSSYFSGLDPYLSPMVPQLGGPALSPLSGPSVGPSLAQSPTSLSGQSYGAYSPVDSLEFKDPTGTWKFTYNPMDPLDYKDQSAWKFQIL
# Method in brief: as §1
# ETV1 = ETV1 (Homo sapiens, UniProt P50549 1-477); settings: protein: recombinant; tags: N-terminal GST; dsDNA, one strand shown
# Sequence of ETV1 (P50549 whole entry): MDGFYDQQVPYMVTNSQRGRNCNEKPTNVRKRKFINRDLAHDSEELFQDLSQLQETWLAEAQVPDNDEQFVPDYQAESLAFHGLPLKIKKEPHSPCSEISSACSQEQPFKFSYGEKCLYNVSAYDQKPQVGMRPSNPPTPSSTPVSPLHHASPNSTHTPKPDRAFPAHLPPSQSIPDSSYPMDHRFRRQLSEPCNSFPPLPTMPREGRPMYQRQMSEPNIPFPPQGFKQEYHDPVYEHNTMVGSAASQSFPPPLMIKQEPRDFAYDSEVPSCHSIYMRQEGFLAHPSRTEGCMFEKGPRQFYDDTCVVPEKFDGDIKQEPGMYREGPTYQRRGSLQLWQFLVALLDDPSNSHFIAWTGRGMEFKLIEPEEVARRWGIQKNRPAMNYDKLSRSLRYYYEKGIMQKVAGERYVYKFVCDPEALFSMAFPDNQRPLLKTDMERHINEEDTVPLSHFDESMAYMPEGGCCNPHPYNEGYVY
# Method in brief: as §1
sequence,measurement,setting,value
TCTGCA,binding signal,FLI1,"1.42 fold enrichment (6-mer frequency, TF over GST control)"
same,binding signal,ELK1,"1.4 fold enrichment (6-mer frequency, TF over GST control)"
same,binding signal,GABPA,"1.31 fold enrichment (6-mer frequency, TF over GST control)"
same,binding signal,ERG,"1.25 fold enrichment (6-mer frequency, TF over GST control)"
same,binding signal,ELF1,"1.3 fold enrichment (6-mer frequency, TF over GST control)"
same,binding signal,EHF,"1.27 fold enrichment (6-mer frequency, TF over GST control)"
same,binding signal,SPI1,"1.33 fold enrichment (6-mer frequency, TF over GST control)"
same,binding signal,SPIB,"1.41 fold enrichment (6-mer frequency, TF over GST control)"
same,binding signal,ELK3,"1.48 fold enrichment (6-mer frequency, TF over GST control)"
same,binding signal,FEV,"1.43 fold enrichment (6-mer frequency, TF over GST control)"
same,binding signal,ETV5,"1.36 fold enrichment (6-mer frequency, TF over GST control)"
same,binding signal,HSF1,"1.26 fold enrichment (6-mer frequency, TF over GST control)"
same,binding signal,SPIC,"1.36 fold enrichment (6-mer frequency, TF over GST control)"
same,binding signal,ELF4,"1.42 fold enrichment (6-mer frequency, TF over GST control)"
same,binding signal,ELK4,"1.43 fold enrichment (6-mer frequency, TF over GST control)"
same,binding signal,ETV2,"1.2 fold enrichment (6-mer frequency, TF over GST control)"
same,binding signal,ELF3,"1.36 fold enrichment (6-mer frequency, TF over GST control)"
same,binding signal,CRX,"1.25 fold enrichment (6-mer frequency, TF over GST control)"
same,binding signal,ETV1,"1.26 fold enrichment (6-mer frequency, TF over GST control)"
